NTR1 ag = agonists of human NTR1, primary screen, imaging, U2OS cells, beta-arrestin-GFP, high content; Neurotensin receptor type 1 (Homo sapiens), P30989; NTR1-U2OS beta-arrestin-GFP spot imaging, agonist mode; activation, % at 20 µM; 0.17% of 330,000 active;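 active = activation at or above 40% of the spot to cytoplasm intensity ratio, with at least 20 cells analyzed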
AHR activator = AHR activators, primary screen, cell-based, luminescence, luciferase reporter, human; Aryl hydrocarbon receptor (Homo sapiens), P35869; AHR-responsive luciferase reporter cells; activation, % at 5 µM; 2.5% of 320,000 active; AID 2796, 2010; in the data active = activation above about 47%
Target sequence (P35869 whole entry, looked up): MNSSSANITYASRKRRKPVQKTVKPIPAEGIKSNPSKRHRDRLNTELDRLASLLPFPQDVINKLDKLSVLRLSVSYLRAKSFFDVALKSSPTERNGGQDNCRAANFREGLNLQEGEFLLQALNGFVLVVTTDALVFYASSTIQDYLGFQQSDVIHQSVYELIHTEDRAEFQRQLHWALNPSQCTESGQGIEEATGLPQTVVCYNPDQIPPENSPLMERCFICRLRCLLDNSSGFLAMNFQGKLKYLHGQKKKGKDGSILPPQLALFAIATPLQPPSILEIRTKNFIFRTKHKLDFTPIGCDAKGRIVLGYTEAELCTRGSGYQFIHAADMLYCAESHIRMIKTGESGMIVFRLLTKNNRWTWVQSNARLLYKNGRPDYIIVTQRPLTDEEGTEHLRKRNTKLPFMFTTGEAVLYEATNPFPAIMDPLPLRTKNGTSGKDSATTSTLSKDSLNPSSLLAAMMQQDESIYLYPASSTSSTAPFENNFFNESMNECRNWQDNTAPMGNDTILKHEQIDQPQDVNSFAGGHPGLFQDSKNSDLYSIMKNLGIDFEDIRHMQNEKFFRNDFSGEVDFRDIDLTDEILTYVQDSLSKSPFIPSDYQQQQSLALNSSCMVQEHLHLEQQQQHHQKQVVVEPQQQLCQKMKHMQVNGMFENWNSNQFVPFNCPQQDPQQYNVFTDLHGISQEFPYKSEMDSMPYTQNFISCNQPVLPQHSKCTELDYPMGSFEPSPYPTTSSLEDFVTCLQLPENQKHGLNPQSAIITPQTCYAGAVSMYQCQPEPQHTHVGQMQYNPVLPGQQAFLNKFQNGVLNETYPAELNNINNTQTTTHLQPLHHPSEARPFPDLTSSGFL
APOBEC3G inh = APOBEC3G DNA deaminase inhibitors, primary screen, biochemical, fluorescence, single-stranded DNA substrate, uHTS; DNA dC->dU-editing enzyme APOBEC-3G (Homo sapiens), Q9HC16; recombinant A3G, ssDNA deamination FAM/TAMRA fluorescence; inhibition, % at 20 µM; 0.28% of 330,000 active; AID 493012, 2011;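 active = inhibition of at least 40% at 20 µM, with no more than 30% in the related APOBEC3A deaminase screen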
A3A deaminase = APOBEC3A ssDNA deaminase inhibitors, primary screen, selectivity assay for APOBEC3G inhibitor project, biochemical, FAM/TAMRA oligo cleavage fluorescence; recombinant A3A, FAM/TAMRA ssDNA deamination fluorescence; 0.41% of 330,000 active; DNA dC->dU-editing enzyme APOBEC-3A (Homo sapiens), P31941; inhibition, % at 20 µM;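 active = at least 40% inhibition at 20 µM here, with at most 30% in a related deaminase screen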
Large screens that a line does not name were inactive. In the library only some 3.2% were active in any assay of this set; here they are far more common.

O=C(Cc1ccc(Cl)cc1)N1CCN(c2ccccc2)CC1	none
Cc1cc(C)nc(N/N=C/c2ccc(N3CCOCC3)cc2)n1	none
Cc1ccc(NC(=O)Cn2ccnc2)cc1C	AHR activator 58.7
Cc1cc(-n2c(SCc3ccccc3F)nc3n[nH]c(C)c3c2=N)ccc1Cl	AHR activator 55
COc1cc(-c2noc(C)c2/C=C/c2ccc(N)cc2)cc(OC)c1OC	AHR activator 71
CCn1nccc1C(=O)Nc1ccccc1OC	none
COc1cccc(Nc2nc(NCCO)c3ccccc3n2)c1	AHR activator 49
Cn1ccsc1=NC(=O)c1ccc(S(C)(=O)=O)c([N+](=O)[O-])c1	AHR activator 62
N#Cc1c(Nc2ccccc2)sc(C(=O)c2ccc(F)cc2)c1N	none
CSc1ccccc1-c1nnc(-c2ccccc2)o1	none
O=C(N/N=C/c1ccsc1)c1ccccn1	none
Clc1cccc(-c2nnc(-c3ccccc3)o2)c1	AHR activator 65
Cc1cc(NC(=O)c2cc(-c3ccc(C)c(C)c3)nc3ccccc23)no1	AHR activator 58
Cc1nc2c(cc1C#N)C(=O)c1ccccc1-2	AHR activator 159.2
COc1ccc(/C=N/Nc2cc(C)nc3ccc(Br)cc23)cc1	AHR activator 71
COc1ccc(/C=N/n2cc(-c3ccccc3)nc2N)cc1	AHR activator 68
NNc1nc2c(Cl)c(Cl)ccc2s1	AHR activator 84.0
CC1CCC2(CC1)NC(=O)N(Cc1cccc(C(F)(F)F)c1)C2=O (stereo not drawn)	none
O=C(CSc1ccccn1)Nc1nonc1[N+](=O)[O-]	none
O=C(NCC1CCCN(Cc2cccc(F)c2)C1)c1cccc2ccccc12 (stereo not drawn)	none
Cn1nc(-c2ccccc2F)c2cc(C(=O)N3CCN(C(=O)c4ccco4)CC3)sc21	AHR activator 66
Cc1ccc(Nc2nc(N/N=C/c3c[nH]c4ccccc34)nc(N3CCOCC3)n2)cc1	AHR activator 51
O=C(CN1CCOCC1)Nc1c2c(nc3ccccc13)N(Cc1ccccc1)CC2	AHR activator 55
N#Cc1cc2ccccc2nc1SCC(=O)NC1CC1	AHR activator 64
CCc1nc(C(N)=O)c2[nH]c(=O)n(-c3ccc(OC)cc3OC)c2n1	none
CCN(CC(=O)Nc1c(F)cccc1F)C(=O)c1ccc(C)c(S(=O)(=O)N2CCCCC2)c1	none
O=C(O)CCn1c2c(c3ccccc31)CCCC2	none
Cc1ccc2c(CC(=O)NCCc3ccc(S(N)(=O)=O)cc3)coc2c1	none
COc1ccc(C(=O)Cc2cc3ccccc3oc2=O)cc1	none
NC(=O)c1c(NC(=O)COC(=O)c2ccc(S(=O)(=O)Nc3ccccc3)cc2)sc2c1CCCC2	none
COc1ccccc1NC(=O)CSc1nc2n[nH]c(C)c2c(=N)n1-c1ccccc1Cl	AHR activator 75
CCOc1ccc(/C=N/NC(=O)c2c(C)n(C)c3ccc(OC)cc23)cc1	none
COc1ccccc1NC(=O)CCCn1c(=S)[nH]c2ccccc2c1=O	AHR activator 48
CCOC(=O)c1c(NC(=O)Cn2nc(C(F)F)cc2C(F)F)sc(C)c1C	none
COc1cc(NS(=O)(=O)c2ccc(NC(=O)/C=C/C(=O)O)cc2)nc(OC)n1	none
CCOC(=O)c1c(C)nc2c3ccccc3ccn12	AHR activator 75
CC(=O)c1ccc(NC(=O)COC(=O)c2nc(Cl)ccc2Cl)cc1	none
Cc1ccc(-c2cc(C(=O)Nc3cc(C)on3)c3ccccc3n2)cc1	none
OCC[C@@H]1C[C@H](O)[C@@H](O)[C@@]2(CCCCO2)O1	none
O=C(O)Cc1sc(Nc2cccc3ccccc23)nc1-c1ccccc1	AHR activator 61
Cc1ccc(/C=N/NC(=O)c2c[nH]c3ccccc23)o1	AHR activator 72
CCC(CC)C(=O)NN(C(=O)c1ccncc1)C1CC(=O)N(c2ccccc2)C1=O (stereo not drawn)	none
CCS(=O)(=O)Nc1c(C(=O)OC)[nH]c2ccccc12	none
CCC(Sc1nc2n[nH]c(C)c2c(=N)n1-c1cccc(Cl)c1)C(=O)NCCOC (stereo not drawn)	AHR activator 63
CC(Oc1ccccc1)C(=O)Nc1nc(-c2ccncc2)cs1 (stereo not drawn)	AHR activator 47.2
Cc1ccc(C)c(C(=O)NC(C)c2ccc(-n3ccnc3)cc2)c1 (stereo not drawn)	AHR activator 78
COc1ccccc1CCn1cnc2c3cc(C)ccc3n(C)c2c1=O	AHR activator 68
COc1ccc(CN=C2NC(=O)CC(C(=O)Nc3ccccc3C)S2)cc1 (stereo not drawn)	none
CCOc1ccc2oc(C(=O)N(CCOC)c3c(N)n(CC(C)C)c(=O)[nH]c3=O)c(C)c2c1	none
CC1=C(C(=O)OCc2ccc(C)cc2)C(c2ccc(O)c([N+](=O)[O-])c2)NC(=O)N1 (stereo not drawn)	none
Cn1nc(-c2ccc(Cl)cc2)c2cc(C(=O)N3CCOCC3)sc21	AHR activator 55
CC(=O)Nc1nc2cc3c(cc2s1)OCO3	AHR activator 54
O=C(O)c1ccccc1N/N=C\c1ccnc2ccccc12	AHR activator 65.0
Cc1ccc(CSCCNS(=O)(=O)c2ccccc2)cc1	none
O=C(O)CSc1nc(-c2ccccc2)nc2c1oc1ccccc12	none
Cc1ccc(NC(=O)c2ccc3nc[nH]c3c2)c(O)c1	AHR activator 65
COc1ccccc1CNC(=O)CCNS(=O)(=O)c1cccc2nonc12	none
CCc1ccc(NC(=O)Cn2c(SC)nc3ccccc32)cc1	AHR activator 78
COc1cccc(-c2nn(C)c3sc(C(=O)N4CCOCC4)cc23)c1	AHR activator 58
Cc1cc(C)nc(NC2=NCC(=O)N2c2cccc(Cl)c2)n1	AHR activator 65
C(=N\Nc1ccccn1)/c1c[nH]c2ccccc12	AHR activator 48
Cc1nn(-c2ccccc2)c(C)c1/C=C/C(=O)OCC(=O)Nc1ccc(S(N)(=O)=O)cc1	none
O=[N+]([O-])c1ccc(-[n+]2ccc3ccccc3c2)c([N+](=O)[O-])c1	none
CCN(CC)CCNC(=O)C(=O)Nc1cc2c3c(c1)CCC(=O)N3CCC2	none
COc1cccc(-n2cnc3scc(-c4cccs4)c3c2=O)c1	none
COc1ccc(-c2[nH]c(-c3ccc4c(c3)OCO4)nc2-c2ccccc2)cc1	AHR activator 74

Assay outcomes: PubChem BioAssay, several laboratories
